The results in this text go back to PubChem BioAssay (EPA / NIEHS).

Read-out in assay [1]: Matrix Metallopeptidase 1 (MMP1), MMP1 (gene 4312)
Put plainly: BSK_BE3C_MMP1: BioMAP Diversity Plus: BE3C Assay for Matrix Metallopeptidase 1 (MMP1) Biomarker Activity (AID 2283024). Conditions: primary human bronchial epithelial cells; actives raise or lower the signal. In a few lines:
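ELISA measurement of MMP-1 after 24 h compound exposure of primary human bronchial epithelial cells. Changes in either direction fitted relative to DMSO; parallel SRB staining checked overt cytotoxicity.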

A short description of assay [2]: BSK_4H_SRB: Viability Assessment in the BioMAP Diversity Plus: 4H Assay (AID 2283027).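 For AC50: curves fitted both ways versus DMSO so AC50 may be loss or gain.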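 Note: cells exposed to compound for 24 h before staining.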 Conditions: primary human endothelial cells (HUVEC). In a few lines: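 Cytotoxicity read-out in primary human endothelial cells: after 24 h compound exposure, cells were TCA-fixed (10%), stained with 0.1% SRB and absorbance taken at 560 nm. Values fitted in both directions relative to DMSO.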

A short description of assay [3]: BSK_BE3C_SRB: Viability Assessment in the BioMAP Diversity Plus: BE3C Assay (AID 2283028). Particulars: primary human bronchial epithelial cells. In a few lines:
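Cytotoxicity read-out: SRB (0.1%) staining of TCA-fixed (10%) human lung bronchial epithelial cells, absorbance 560 nm, 24 h post-dosing. Curves fitted both directions relative to DMSO.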

Read-out in assay [4]: Thrombomodulin, THBD (gene 7056)
Put plainly: BSK_3C_Thrombomodulin: BioMAP Diversity Plus: 3C Assay for Thrombomodulin Biomarker Activity (AID 2283029). Particulars: primary human endothelial cells (HUVEC); actives raise or lower the signal. Put shortly:
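ELISA measurement of thrombomodulin on HUVEC surface 24 h after chemical dosing; activity fitted in both directions relative to DMSO vehicle.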

Read-out in assay [5]: Urokinase-type plasminogen activator receptor (uPAR), PLAUR (gene 5329)
Briefly: BSK_4H_uPAR: BioMAP Diversity Plus: 4H Assay for Urokinase-type plasminogen activator receptor (uPAR) Biomarker Activity (AID 2283030). Conditions: primary human endothelial cells (HUVEC); actives raise or lower the signal. In a few lines: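 uPAR level read by ELISA on HUVEC cultures (BioMAP 4H) 24 h post-dosing, analyzed for gain or loss relative to DMSO. Parallel SRB staining assessed overt cytotoxicity.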

Read-out in assay [6]: Vascular endothelial growth factor receptor 2 (Homo sapiens) (UniProt P35968)
Put plainly: BSK_4H_VEGFRII: BioMAP Diversity Plus: 4H Assay for Vascular endothelial growth factor receptor 2 (VEGFR2) Biomarker Activity (AID 2283031).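 For AC50: cell-surface VEGFR2 protein level quantified by ELISA.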 Conditions: primary human endothelial cells (HUVEC); actives raise or lower the signal. Put shortly: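 Measured by ELISA after 24 h of compound treatment: VEGFR2 on primary human umbilical vein endothelial cells, fitted in both directions relative to DMSO. Parallel cultures received SRB staining (560 nm) for overt cytotoxicity.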

Read-out in assay [7]: Human Leukocyte Antigen - DR isotype (HLADR), HLA-DRA (gene 3122)
Put plainly: BSK_BE3C_HLADR: BioMAP Diversity Plus: BE3C Assay for Human Leukocyte Antigen - DR isotype (HLADR) Biomarker Activity (AID 2283032). Particulars: primary human bronchial epithelial cells; actives raise or lower the signal. In a few lines:
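Cell-surface HLA-DR ELISA readout at 24 h after dosing in the BE3C primary human lung bronchial epithelial system; gain or loss of signal against DMSO, with parallel sulforhodamine B staining of total protein for overt cytotoxicity.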

Read-out in assay [8]: Vascular cell adhesion molecule 1 (VCAM1), VCAM1 (gene 7412)
Briefly: BSK_4H_VCAM1: BioMAP Diversity Plus: 4H Assay for Vascular cell adhesion molecule 1 (VCAM1) Biomarker Activity (AID 2283033).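 For outcome: cell-surface VCAM-1 protein measured by ELISA.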 Particulars: primary human endothelial cells (HUVEC); actives raise or lower the signal. Put shortly: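 VCAM-1 ELISA read 24 h after chemical dosing of HUVEC in the BioMAP 4H system, with gain or loss of signal fitted relative to DMSO. Parallel SRB staining (560 nm) checked overt cytotoxicity.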

Read-out in assay [9]: Interferon-gamma inducible Protein 10 (IP10), CXCL10 (gene 3627)
Briefly: BSK_BE3C_IP10: BioMAP Diversity Plus: BE3C Assay for Interferon-gamma inducible Protein 10 (IP10) Biomarker Activity (AID 2283034). Particulars: primary human bronchial epithelial cells; actives raise or lower the signal. Put shortly: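 IP-10 quantified by ELISA in human primary bronchial epithelial cell cultures at 24 hours post-dosing. Gain or loss of signal fitted relative to DMSO; parallel SRB staining assessed overt cytotoxicity.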

Read-out in assay [10]: Monokine induced gamma interferon (MIG), CXCL9 (gene 4283)
Put plainly: BSK_BE3C_MIG: BioMAP Diversity Plus: BE3C Assay for Monokine induced gamma interferon (MIG) Biomarker Activity (AID 2283035).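 Note: MIG protein measured by ELISA in BE3C cultures after 24 h of dosing.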 Particulars: primary human bronchial epithelial cells; actives raise or lower the signal. In a few lines: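 ELISA quantified MIG after 24 h exposure of primary bronchial epithelial cultures, analysed in both directions relative to DMSO. Cytotoxicity tracked in parallel cultures by sulforhodamine B staining.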

Read-out in assay [11]: Plasminogen activator inhibitor-1 (PAI1), SERPINE1 (gene 5054)
Put plainly: BSK_BE3C_PAI1: BioMAP Diversity Plus: BE3C Assay for Plasminogen activator inhibitor-1 (PAI1) Biomarker Activity (AID 2283037). Particulars: primary human bronchial epithelial cells; actives raise or lower the signal. Put shortly:
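PAI-1 was measured by ELISA in human primary bronchial epithelial cultures 24 h after chemical dosing, with cytotoxicity checked by SRB total-protein staining in parallel cultures. Activity was fitted in both directions relative to DMSO.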

Read-out in assay [12]: urokinase plasminogen activator (uPA), PLAU (gene 5328)
Put plainly: BSK_BE3C_uPA: BioMAP Diversity Plus: BE3C Assay for urokinase plasminogen activator (uPA) Biomarker Activity (AID 2283038).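 Note: uPA protein level quantified by ELISA in cell cultures; uPA read one day after compound addition.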 Conditions: primary human bronchial epithelial cells; actives raise or lower the signal. Put shortly:
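ELISA for uPA on human primary bronchial epithelial cultures 24 h post-treatment, gain or loss against DMSO. Parallel SRB staining (0.1% after 10% TCA fixation, 560 nm) assessed overt cytotoxicity.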

Read-out in assay [13]: Urokinase-type plasminogen activator receptor (uPAR), PLAUR (gene 5329)
Briefly: BSK_BE3C_uPAR: BioMAP Diversity Plus: BE3C Assay for Urokinase-type plasminogen activator receptor (uPAR) Biomarker Activity (AID 2283039).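 Note: cells exposed to compound for one day before measurement.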 Conditions: primary human bronchial epithelial cells; actives raise or lower the signal. Put shortly: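 uPAR levels were measured by ELISA after 24 h compound treatment of primary human bronchial epithelial cells, fitted in both directions relative to DMSO. Parallel SRB staining served as the cytotoxicity read-out.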

Read-out in assay [14]: Interleukin-6 (IL6), IL6 (gene 3569)
Briefly: BSK_CASM3C_IL6: BioMAP Diversity Plus: CASM3C Assay for Interleukin-6 (IL6) Biomarker Activity for (AID 2283040). Particulars: primary human coronary artery smooth muscle cells; actives raise or lower the signal.

Read-out in assay [15]: Interleukin-8 (IL8), CXCL8 (gene 3576)
Put plainly: BSK_CASM3C_IL8: BioMAP Diversity Plus: CASM3C Assay for Interleukin-8 (IL8) Biomarker Activity (AID 2283042).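 Note: IL-8 protein level quantified by ELISA.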 Particulars: primary human coronary artery smooth muscle cells; actives raise or lower the signal.

Read-out in assay [16]: Human Leukocyte Antigen - DR isotype (HLADR), HLA-DRA (gene 3122)
Briefly: BSK_CASM3C_HLADR: BioMAP Diversity Plus: CASM3C Assay for Human Leukocyte Antigen - DR isotype (HLADR) Biomarker Activity (AID 2283043).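 Note: cell-surface HLA-DR protein level quantified by ELISA.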 Particulars: primary human coronary artery smooth muscle cells; actives raise or lower the signal.

Read-out in assay [17]: Monocyte Chemoattractant Protein-1 (MCP1), CCL2 (gene 6347)
Put plainly: BSK_CASM3C_MCP1: BioMAP Diversity Plus: CASM3C Assay for Monocyte Chemoattractant Protein-1 (MCP1) Biomarker Activity (AID 2283046).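 Note: MCP-1 level quantified by ELISA 24 h after dosing.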 Particulars: primary human coronary artery smooth muscle cells; actives raise or lower the signal.

The nature of assay [18]: BSK_CASM3C_Proliferation: Cell Proliferation Assessment in the BioMAP Diversity Plus: CASM3C Assay (AID 2283047).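 Note: sulforhodamine B total protein stain as relative cell number at 560 nm; sub-confluent cells exposed 48 h before staining; fitted both ways against DMSO so gain or loss of cell number.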 Conditions: primary human coronary artery smooth muscle cells.
Read-out in assay [19]: Monokine induced gamma interferon (MIG), CXCL9 (gene 4283)
Briefly: BSK_CASM3C_MIG: BioMAP Diversity Plus: CASM3C Assay for Monokine induced gamma interferon (MIG) Biomarker Activity (AID 2283048).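 Note: MIG protein level measured by ELISA.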 Particulars: primary human coronary artery smooth muscle cells; actives raise or lower the signal.

Read-out in assay [20]: Thrombomodulin, THBD (gene 7056)
Put plainly: BSK_CASM3C_Thrombomodulin: BioMAP Diversity Plus: CASM3C Assay for Thrombomodulin Biomarker Activity (AID 2283051).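 Note: thrombomodulin protein level measured by ELISA 24 h after dosing.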 Conditions: primary human coronary artery smooth muscle cells; actives raise or lower the signal.

Calls of active or inactive are those of the source. Rule for the calls: active = hit-call score of the fitted dose curve at least 0.9, where 1 is the maximum; inactive = score below 0.9.

A word on the AC50: it is the concentration giving half of the maximal activity seen.

`CN(C)c1ccc(C(c2ccccc2)c2ccc(N(C)C)cc2)cc1`: the AC50 in assay [1] is 5.54 µM (active); in [2], 4.33 µM (active); in assay [6], 5.36 µM (active); in assay [8], 20 µM (active); in [9] it was 10.7 µM (active); in [11] it was 10.9 µM (active). Further, the AC50 in assay [14] is 9.64 µM (active); in assay [18], 9.42 µM (active); in [20], 1.26 µM (active). Besides, the outcome in assay [3], in assay [4], in assay [5], in assay [7], in assay [10] and in [12] was inactive. Moreover, the result in assay [13], in assay [15], in assay [16], in [17] and in assay [19] was inactive.

Regarding `CN(C)CCC(c1ccc(Cl)cc1)c1ccccn1` (stereo not given), the result in [1], in [2], in assay [3], in assay [4], in assay [5] and in [6] was inactive. Besides, the result in assay [7], in assay [9], in assay [10], in assay [11], in assay [12] and in assay [13] was inactive. In addition, the outcome in assay [14], in [15], in [16], in [17], in assay [18] and in assay [19] was inactive. Besides, the outcome in assay [20] was inactive. Further, the AC50 in assay [8] is 0.756 µM (active).

As for `CCCCCCCCCCC1CO1` (stereo not given), the result in assay [1], in assay [3], in [4], in assay [10], in assay [11] and in assay [12] was inactive. In addition, the outcome in assay [13], in assay [14], in assay [15], in [16], in assay [18] and in assay [19] was inactive. The outcome in [20] was inactive. Further, the AC50 in [2] is 30 µM (active); in [5], 30.1 µM (active); in assay [6], 34.7 µM (active); in [7], 31.2 µM (active); in assay [8], 33.8 µM (active); in [9] it was 30.6 µM (active). In addition, in assay [17], the AC50 is 6.3 µM (active).

On to `Cc1cc(-n2nc3ccc(Cl)cc3n2)c(O)c(C(C)(C)C)c1`, for which the result in [1], in assay [2], in assay [3], in [4], in [6] and in assay [7] was inactive. Besides, the outcome in [8], in assay [9], in [10], in [11], in assay [12] and in [13] was inactive. For the same compound, the result in assay [14], in assay [15], in assay [16], in assay [17], in [18] and in [19] was inactive. Moreover, the outcome in assay [20] was inactive. The AC50 in assay [5] was 1.37 µM (active).

With `Cc1cccnc1`, the outcome in assay [1], in assay [2], in [3], in assay [4], in assay [5] and in assay [6] was inactive. Also, the result in assay [7], in [8], in assay [9], in [10], in assay [11] and in assay [12] was inactive. For the same compound, the result in [13], in assay [14], in assay [15], in [16], in assay [17] and in [18] was inactive. The result in [19] and in assay [20] was inactive.

As for `CCCCCCC(O)CCCCCCCCCCC(=O)OC` (stereo not given), the AC50 is 3.22 µM (active) in assay [1] and 9.22 µM (active) in assay [9]. For the same compound, the result in [2], in [3], in [4], in [5], in [6] and in assay [7] was inactive. Also, the result in assay [8], in [10], in assay [11], in assay [12], in assay [13] and in assay [14] was inactive. Also, the outcome in [15], in assay [16], in [17], in [18], in assay [19] and in assay [20] was inactive.

For the compound `COC(=O)/C=C\C(=O)OC`, the result in [1], in [2], in assay [3], in assay [4], in [5] and in assay [6] was inactive. For the same compound, the result in assay [10], in [11], in assay [12], in assay [13], in assay [14] and in [15] was inactive. The outcome in assay [17], in assay [18], in [19] and in [20] was inactive. Besides, the AC50 in [7] was 10.7 µM (active); in [8], 17.7 µM (active); in assay [9], 20 µM (active); in [16], 5.11 µM (active).

As for `CCC(C)=NO`, the outcome in assay [1], in assay [2], in assay [3], in [4], in [5] and in assay [6] was inactive. For the same compound, the result in [7], in assay [8], in [9], in assay [10], in assay [11] and in assay [12] was inactive. The outcome in [13], in [14], in assay [15], in assay [16], in [17] and in [18] was inactive. For the same compound, the outcome in assay [19] and in assay [20] was inactive.
